GIRK2 activator: Activators of human GIRK2-containing channels; AID 1259324; P48051; activation (% efficacy), % for hits at 37.5 µM; HEK293 GIRK2/NPY4 cells, thallium flux fluorescence; 34,000 tested, under 10 active;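 active means primary screen hit, no activity in plain HEK293 cells, and in GIRK2-only cells above 5% efficacy rising with concentration; inactive means the rest, including fluorescent compounds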;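 further: efficacy is normalized control-subtracted fluorescence 15 s after thallium addition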
AMPAR-TARP mod: GluA2-stargazin AMPA receptor complex modulation; calls only at 30 µM; HEK293 GluA2+stargazin, membrane potential dye (FDSS), glutamate EC50; hits were called plate by plate, in both directions; 40,000 tested, 3.5% active; O88602+P19491; AID 1259245;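 active means any of four per-well response measures lying three or more SD from its plate-wide compound average, in either direction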
Calls only; i = inactive; nt = no result shown; + = active, no number. This is one part of a sample in which hits are shown more often than they occur.

SMILES	GIRK2 activator	AMPAR-TARP mod
O=C(Cn1nc(-c2ccco2)c2sc(N3CCOCC3)nc2c1=O)NCc1ccc(F)cc1	i	i
O=C(Nc1ccc2c(c1)CN(S(=O)(=O)c1ccccc1)CC2)c1cnccn1	i	+
COc1ccc(S(=O)(=O)NCC2(c3cccs3)CCCC2)c(OC)c1	i	nt
Cn1c(-c2ccccn2)nn(CCNC(=O)C2(c3ccc(Cl)cc3)CCCC2)c1=O	i	+
Cc1cc(NC(=O)c2ccc([N+](=O)[O-])c(C)c2)ccc1N1CCCCC1=O	i	i
Cc1ccc(OCC(O)Cn2c(N3CCC(C)CC3)nc3c2c(=O)n(C)c(=O)n3C)cc1C (stereo not drawn)	nt	i
O=C(NC1CCCCCC1)C1c2ccccc2C(=O)N1CCC1=CCCCC1 (stereo not drawn)	i	+
O=C(CC1CCCCN1S(=O)(=O)c1ccccc1)NC1CCCCCC1 (stereo not drawn)	nt	+
COc1ccccc1CNc1nc2ccccc2nc1NS(=O)(=O)c1ccccc1	nt	+
CC1CCCCN1c1nc2c(S(=O)(=O)c3ccccc3)nnn2c2ccc(Cl)cc12 (stereo not drawn)	i	+
Cc1ccc(C(=O)Nc2ccc(N3CCCC3=O)cc2)cc1[N+](=O)[O-]	i	i
CCOC(=O)N1CCN(C(=O)CSc2nnc(-c3cn(CC)nc3OCC)n2CC)CC1	i	i
COc1cc([N+](=O)[O-])ccc1NC(=O)c1ccc(=O)n(Cc2cccc(Cl)c2)c1	i	+
CN1CCN(n2c3c(c(SCC(=O)Nc4cccc5ccccc45)nc2=O)CCC3)CC1	i	i
O=C(NCc1ccc(Cl)cc1)Nc1ccc(N2CCCS2(=O)=O)cc1	i	i
Cc1ccc(C)c(Cn2nc(-c3ccco3)c3sc(N4CCOCC4)nc3c2=O)c1	i	i
O=S(=O)(Cc1cccc(Cl)c1)NCC1(c2cccs2)CCCC1	i	nt
CCOC(=O)c1scc(-c2ccc(C)cc2)c1S(=O)(=O)Nc1ccc2c(c1)OCCO2	i	+
O=C1CN(C(=O)c2csc(Nc3cccc(Cl)c3)n2)CCN1	i	nt
Cc1ccc(-n2ccnc2N2CCN(C(=O)CCc3ccccc3)CC2)cc1	i	i
COC(=O)c1sccc1S(=O)(=O)N(CC(=O)Nc1ccc(OC)cc1)c1ccccc1	i	i
CN(C)C(CNC(=O)c1ccccc1Cl)c1cccc2ccccc12 (stereo not drawn)	nt	i
O=C(Nc1ccc2ncsc2c1)c1ccc(C(=O)c2ccccc2)cc1	i	i
COC(=O)c1ccc(NC(=O)COc2ccc(C(C)C)c(C)c2)cc1	nt	i
COc1cc(C(=O)Nc2nnc(-c3ccc(C)cc3C)o2)cc(OC)c1OC	nt	i
SMILES	GIRK2 activator	AMPAR-TARP mod
COc1cn(CC(=O)NC2CCCCC2)c(CSc2ccccc2)cc1=O	nt	+
COc1ccc(Cl)cc1N1C=C(C#N)S(=O)(=O)c2ccc(Cl)cc21	i	i
COc1ccc(S(=O)(=O)N2CCN(c3ccc(Nc4cccnc4)nn3)CC2)cc1	i	+
CC(O)(CNC(=O)Nc1ccc(Cl)c(Cl)c1)c1ccc2c(c1)OCO2 (stereo not drawn)	i	+
O=C(Cc1ccc(F)cc1)NCCC(O)c1ccccc1 (stereo not drawn)	i	i
CCOc1ccc(OCCNC(=O)Cc2cccc3ccccc23)cc1	i	i
O=S(=O)(NCCCCN1CCOC(c2ccccc2)C1)c1ccccc1 (stereo not drawn)	i	nt
CC1=C(C(=O)Nc2ccccc2C)C(c2ccc(OC(F)F)cc2)n2ncnc2N1 (stereo not drawn)	i	i
COc1ccc(S(=O)(=O)N2CCCCC2CC(=O)NC2CCCCC2)cc1 (stereo not drawn)	nt	i
COc1ccc(OC)c(-c2cc(C(=O)NCc3n[nH]c(=O)c4ccccc34)n(C)n2)c1	i	i
CCCCS(=O)(=O)N1CCN(c2ccc(Nc3cccc(C)n3)nn2)CC1	i	+
COc1ccc(S(=O)(=O)NCc2ccccc2)cc1N(C)S(=O)(=O)c1ccccc1	nt	i
O=S(=O)(c1cccs1)N1CCN(Cc2nnnn2-c2ccc(Cl)cc2)CC1	i	i
Cc1cc(C)c2c(n1)sc1c(=O)n(CC(=O)NCc3ccccc3)cnc12	nt	i
O=C(Cc1cc(-c2ccc3c(c2)OCO3)on1)NCc1ccc2c(c1)OCO2	i	i
O=S(=O)(NC1CCCC1)c1cccc2cnccc12	i	+
O=C(NCCOc1ccc2nnc(-c3cccc(F)c3)n2n1)c1cc(-c2ccccc2)n[nH]1	i	+
CC(O)(CNC(=O)Nc1ccccc1)c1ccc(-c2ccccc2)cc1 (stereo not drawn)	i	i
COc1ccc(CCNC(=O)Nc2ccc3c(c2)N(S(=O)(=O)c2ccccc2)CCC3)cc1	nt	+
CCn1nnc2c(Nc3cccc(Br)c3)ncnc21	i	i
COc1ccc(-n2c(SCc3nc(-c4ccccc4)no3)nc3ccsc3c2=O)cc1	i	i
Cc1cn2c3c(=O)n(CC(=O)OCc4ccccc4)c(=O)n(C)c3nc2n1-c1ccc(F)cc1	nt	i
